This is a sample that favours compounds with a hit; in the whole collection about 5% have one here.
CHT allo act = allosterically activates the human high affinity choline transporter. hit rate 0.49% among 310,000. B-score at 10 µM. CHT-expressing cells, membrane potential dye, choline EC20; stronger effect = higher value; LV-AA mutant CHT in HEK293 cells. Q9GZV3;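 active = initial fluorescence not abnormally high and integrated response B-score, plate-corrected, over 3 SD above library mean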
Target sequence (Q9GZV3 whole entry, looked up): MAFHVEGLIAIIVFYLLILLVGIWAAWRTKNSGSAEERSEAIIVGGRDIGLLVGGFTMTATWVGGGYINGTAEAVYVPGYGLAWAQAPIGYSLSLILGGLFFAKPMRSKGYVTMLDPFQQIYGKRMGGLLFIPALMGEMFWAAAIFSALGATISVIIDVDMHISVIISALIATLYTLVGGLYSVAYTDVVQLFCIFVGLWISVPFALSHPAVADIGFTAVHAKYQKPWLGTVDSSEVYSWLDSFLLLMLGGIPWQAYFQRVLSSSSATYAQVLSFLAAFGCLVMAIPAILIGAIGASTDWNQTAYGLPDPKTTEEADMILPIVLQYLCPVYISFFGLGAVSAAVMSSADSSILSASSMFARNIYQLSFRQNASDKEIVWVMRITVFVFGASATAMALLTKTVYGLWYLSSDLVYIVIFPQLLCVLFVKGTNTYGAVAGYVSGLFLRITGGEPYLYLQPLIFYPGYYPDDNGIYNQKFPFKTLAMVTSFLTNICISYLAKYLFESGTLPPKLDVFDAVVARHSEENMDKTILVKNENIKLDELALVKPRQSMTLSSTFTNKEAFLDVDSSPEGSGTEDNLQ
AI-2 QS mod = Vibrio harveyi AI-2 quorum sensing modulation | Vibrio harveyi JMH597 AI-2 luminescence/OD600 ratio, 9 h; stronger effect = lower value; strain lacks LuxN and CqsS sensors; 0 = neutral-control median | hit rate 0.4% among 300,000 | AID 2094 | activity change, % at 7.5 µM; in the data active = activity change below about -75%, passing the limit was not always enough;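 also: luminescence divided by OD600 gain over 9 h not by final OD600 alone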
ALR H2O2 inh = blocks human ALR sulfhydryl oxidase activity | P55789 | purified ALR, DTT oxidation, H2O2 HRP-luminol luminescence | inhibition, % (concentration not given with the values) | hit rate 3.8% among 290,000 | AID 485317;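 active = mean replicate inhibition above about 79%, with every replicate also reaching it, limit read from the data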
CHT inh = inhibits the human high affinity choline transporter | hit rate 0.86% among 310,000 | Q9GZV3 | B-score at 10 µM | CHT-expressing cells, membrane potential dye, choline response; stronger effect = lower value | AID 488975;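 active = B-score over 3 SD under the library average, and starting fluorescence ratio not unusually high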;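 also: choline stimulus applied at its EC90 after an EC20 pre-addition; B-score computed on integrated fluorescence ratio after choline addition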
PREPL inhibitor = human PREPL enzyme inhibition; recombinant PREPL, fluorescence polarization activity-based probe; hit rate 0.68% among 320,000; inhibition, % at 5.96 µM; in the data active = inhibition above about 43%;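 also: 0% = enzyme with DMSO and 100% = wells lacking enzyme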
* hit, by the source's call; i = inactive; . = no result shown.

SMILES | CHT allo act | AI-2 QS mod | ALR H2O2 inh | CHT inh | PREPL inhibitor
S=C1NC[C@H](Cc2ccccc2)N1CCc1cccc2ccccc12 | i | -6 | -21 | i | -54
CCc1ccc(-c2cc(-c3n[nH]c(=S)n3CC)c3ccccc3n2)cc1 | i | 45 | 0 | -11* | -1
CC(=O)NC(=S)Nc1ccccc1C(=O)Nc1ccccc1 | i | 18 | 12 | i | -5
CCOC(=O)C(=NC(C)(C)C)NNc1cc(Cl)ccc1Cl | i | 6 | 99* | i | 17
CCOc1cc(C2Nc3ccccc3NC3=C2C(=O)CC(C)(C)C3)ccc1OC(C)=O (stereo not given) | i | 7 | 59 | i | 13
Cc1onc(-c2ccccc2)c1CNC(=O)C1COc2ccccc2O1 (stereo not given) | i | 8 | -4 | i | 5
Cc1cc(NC(=O)CSc2c(C)[nH]c3ccccc23)no1 | i | 14 | 95* | i | 1
COc1cc(NC2c3ccccc3C(=O)N2c2ccc(C)cn2)cc(OC)c1OC (stereo not given) | i | 43 | 9 | i | 9
FC(F)(F)c1cccc(NC(=S)Nc2cccc(NC(=S)Nc3cccc(C(F)(F)F)c3)n2)c1 | i | 61 | 13 | i | 7
Cc1cc(N2CCCCC2)nc2ccccc12 | i | 48 | 0 | i | 17
CC(NC(=O)CN1CCN(CC(=O)Nc2ccccc2Cl)CC1)c1ccc(Br)cc1 (stereo not given) | . | . | . | . | 1
Oc1ccc(Cl)cc1Cc1cc(Cl)ccc1O | i | -112* | 70 | i | -7
O=C(COc1ccccc1[N+](=O)[O-])N/N=C/c1ccc(O)cc1 | i | 27 | . | i | 3
COCCNC(=O)c1cc2c3ccccc3n(C)c2s1 | i | 14 | 99* | i | 12
CN=Cc1sc2ccccc2c1O | i | 27 | 47 | i | 0
CN(C)c1ccc(CNC(=O)c2cc(S(=O)(=O)N3CCCC3)cn2C)cc1 | i | -6 | 98* | i | 2
O=C1NN(c2ccccc2)C(=O)/C1=C\c1ccccc1 | i | 12 | 90* | i | .
O=C1NC[C@H](c2ccccc2)N(CCC23CC4CC(CC(C4)C2)C3)C1=O | i | 47 | 1 | i | -1
COc1cc(OC)c(C2Nc3ccccc3NC3=C2C(=O)CC(C)(C)C3)cc1OC (stereo not given) | i | 31 | 87* | i | 4
S=c1[nH]ncn1/N=C/c1ccc(N2CCOCC2)cc1 | i | 39 | 99* | i | -8
O=C(COc1ccc(Br)cc1Br)NC(=S)N1CCCc2ccccc21 | i | 25 | 93* | i | 25
O=C(c1cc2c(s1)CCCCC2)N1CCN(c2ncccn2)CC1 | i | 1 | -4 | i | 13
Cc1nn(-c2ccc(N3CCOCC3)nn2)c(C)c1CCC(=O)N1CCN(C)CC1 | i | 11 | 0 | i | -4
COc1ccc(NC(=O)Cn2cnc3sc(C)c(S(=O)(=O)N4CCN(C)CC4)c3c2=O)cc1OC | i | 6 | -22 | i | 14
O=C(Nc1ccc(N2CCCCC2)cc1)c1ccccc1 | i | 5 | 43 | i | -6
SMILES | CHT allo act | AI-2 QS mod | ALR H2O2 inh | CHT inh | PREPL inhibitor
O=C(C1CC1)N1CCN=C1SCc1ccc(F)cc1 | i | 21 | 100* | i | 19
COc1ccccc1CNC(=O)CSc1ccc(-c2cccc([N+](=O)[O-])c2)nn1 | i | 2 | 84* | i | 3
NC(=O)CSc1nc2cc(Cl)ccc2c(=O)n1C1CCCCC1 | i | 20 | 5 | i | -6
CCOc1ccc(-n2c(SCC(=O)c3c(N)n(C)c(=O)n(C)c3=O)nnc2-c2cccnc2)cc1 | i | 8 | -25 | i | 4
Nn1c(-c2ccco2)n[nH]c1=S | i | 25 | 1 | i | 7
Cc1cc(Nc2ccccc2)nc2cc(O)ccc12 | i | 12 | 96* | i | 9
CN(C)S(=O)(=O)c1cc(NC(=O)CN2CCN(c3ccc(O)cc3)CC2)ccc1Cl | i | 3 | 100* | i | 9
O=C(CCCn1c(=O)c2ccccc2n(Cc2cccc(F)c2)c1=O)NC1CCN(Cc2ccccc2)CC1 | i | 27 | -4 | i | 22
Cc1cccc(C2CC3(CC(C)(C)NC(=S)N3)Oc3cc(O)ccc32)c1 (stereo not given) | i | 5 | 2 | i | 10
N#CC1=C(N)Oc2n[nH]c(-c3ccccc3)c2C12C(=O)Nc1ccccc12 (stereo not given) | i | 22 | -12 | i | 2
CCN(CC)c1ccc(/C=N/NC(=O)Cc2cccs2)c(O)c1 | i | -6 | . | i | 12
O=C(CSc1nnc(-c2ccco2)c(-c2ccco2)n1)Nc1ccccc1 | i | 2 | 99* | i | 17
O=C(CSc1nc2ccccc2c(=O)[nH]1)c1ccccc1 | i | 7 | -12 | i | 10
COc1ccc(C2=NO[C@@H]3[C@@H]4C[C@@H]([C@H]5C(=O)N(C)C(=O)[C@@H]45)[C@H]23)cc1 | i | 19 | -34 | i | 1
CC(=O)Nc1ccc(OCC(O)CN2CCN(c3ccc(Cl)cc3)CC2)cc1 (stereo not given) | i | 12 | 10 | i | 15
CC(C)(C)C(=O)N1CCN(c2ccnc3cc(Cl)ccc23)CC1 | i | 17 | -8 | i | -1
COc1ccc(C(=O)Nc2c(C(C)(C)C)nn(C)c2C(C)(C)C)cc1 | i | 18 | 2 | i | 1
COc1cc(C2Oc3cc(C4Oc5cc(O)cc(O)c5C(=O)C4O)ccc3OC2CO)ccc1O (stereo not given) | i | -4 | 74 | i | 1
Cc1onc(-c2ccc(Cl)cc2Cl)c1-c1csc(N/N=C/c2ccccc2)n1 | i | 9 | -9 | i | 3
N/C(=N\O)c1cn(Cc2ccccc2Cl)c2ccccc12 | i | -17 | 99* | i | 8
Cc1ccccc1C(=O)Nc1nnc(-c2ccc(F)cc2)o1 | i | -82* | . | i | -2
O=[N+]([O-])c1ccc(N/N=C2\CC3CC=CC23)cc1 (stereo not given) | i | -45 | 96* | i | 5
Cc1ccc(NC2CCCCC2NS(=O)(=O)c2ccccc2)c(C)c1 (stereo not given) | i | -2 | 86* | i | 5
Cc1ccc(CN(C)C(=O)CC2C(=O)NCCN2CC2CCCCC2)cc1 (stereo not given) | i | 35 | -5 | i | 6
O=C(/C=C/c1ccc2c(c1)OCO2)Nc1c(C(=O)O)[nH]c2ccccc12 | i | 33 | 98* | i | 2
SMILES | CHT allo act | AI-2 QS mod | ALR H2O2 inh | CHT inh | PREPL inhibitor
C=CCNC(=S)N/N=C(\C)c1cccnc1 | i | . | 83* | i | 13
Cc1cc(OCC(=O)NCCN2CCOCC2)cc(C)c1Cl | i | 16 | 1 | i | 1
O=C(O)c1cc(O)ccc1NC(=O)C(c1ccccc1)c1ccccc1 | i | 25 | 95* | i | 1
CCc1ccccc1NC(=O)CSc1nc(C)c(C)o1 | i | 11 | 99* | i | .
Cc1csc(Nc2ccccc2)[n+]1-c1ccccc1 | i | 13 | 99* | i | 6
Cc1ccsc1C=Nc1ccc(O)cc1 | i | 38 | 96* | i | 24
CCOc1ccc(N/N=C(/C#N)C(N)=O)cc1 | i | 10 | 98* | i | 0
